# Pf growth 96h – Primary qHTS for delayed death inhibitors of the malarial parasite plastid, 96 hour incubation; Potency, µM (titrated, usually from 28.7 µM), without a hit: top-dose activity change, negative = inhibition, hits mostly inhibitors; AID 504834, 2011; 320,000 tested, 6.9% active; P. falciparum luciferase reporter growth, 96 h; also: potency is read from the fitted curve at half-maximal effect; % is scaled to controls: 0 for no effect and ±100 for the full control effect
#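 P. falciparum expressing integrated firefly luciferase grown in erythrocytes (2% hematocrit, 0.05% parasitemia final) with compounds for 96 hours at 37 C, 5% CO2. Growth inhibition read as loss of luminescence after adding luciferase detection reagent.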
# NS1 inh – qHTS Assay for Inhibitors of Influenza NS1 Protein Function | 270,000 tested, 0.4% active | Potency, µM (highest dose often 46.1 µM), for the others: at the top dose activity, positive = more growth; calls by dose curve; also: potency is read from the fitted curve at half-maximal effect; actives are rising curves; nearly all actives have a fitted effect of over 50% in size
#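 A cell-based growth assay was used: compounds that relieve NS1-induced slow growth of budding yeast raise OD600. Assay medium was yeast nitrogen base with ammonium sulphate and -URA supplement, pH 6.0, with 2% galactose.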
# Shiga inhibitor – A qHTS for Small Molecule Inhibitors of Shiga Toxin; AID 2315, 2010; Vero cells, Shiga toxin protein synthesis inhibition reporter; inhibition, % at 38.7 µM; 290,000 tested, 9.2% active; in the data active = inhibition mostly above about 28%, no sharp cut-off; inactive = mostly below about 43%; also: 0% is about no effect
# Cycloheximide cs – Cycloheximide Counterscreen for Small Molecule Inhibitors of Shiga Toxin. cell reporter, cycloheximide protein synthesis inhibition counterscreen. max response, %. 300,000 tested, 12% active. AID 2314, 2010; in the data active = max response mostly above about 13%, no sharp cut-off; inactive = mostly below about 14%; also: read at 38.3 µM for the half of the compounds with a filed dose; 0% is about no effect
# FBPA Giardia inh – qHTS Assay for Inhibitors of Fructose-1,6-bisphosphate Aldolase from Giardia Lamblia. 290,000 tested, 0.71% active. purified Giardia FBPA. AID 2451, 2010. Potency, µM (top dose mostly 59.6 µM), without a hit: at the top dose activity, negative = inhibition, most hits filed as inhibitors. A8B2U2; also: potency is read from the fitted curve at half-maximal effect; % is scaled to controls: 0 for no effect and ±100 for the full control effect; nearly all actives have a fitted effect of over 55% in size
# Target sequence (A8B2U2 whole entry, looked up): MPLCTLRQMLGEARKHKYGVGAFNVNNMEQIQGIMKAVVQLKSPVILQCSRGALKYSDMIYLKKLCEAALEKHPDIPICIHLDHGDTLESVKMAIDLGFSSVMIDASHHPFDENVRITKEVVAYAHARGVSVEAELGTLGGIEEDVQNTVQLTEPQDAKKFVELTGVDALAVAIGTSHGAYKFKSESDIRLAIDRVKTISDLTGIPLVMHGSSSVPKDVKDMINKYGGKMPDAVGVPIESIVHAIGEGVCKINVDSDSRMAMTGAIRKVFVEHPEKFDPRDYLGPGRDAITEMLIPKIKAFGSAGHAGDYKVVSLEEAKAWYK
#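 40 nM FBPA preincubated 10 min at RT with compound (up to 57.5 uM final), then substrate plus GAPDH/TPI/NAD/arsenate coupling and diaphorase/resazurin added. Fluorescence read after 20 min at RT, 525/598 nm.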
# Pf growth 48h – Primary qHTS for delayed death inhibitors of the malarial parasite plastid, 48 hour incubation; P. falciparum luciferase growth in erythrocytes, 48 h; Potency, µM (series often up to 28.7 µM), inactives show at the highest dose activity change, negative = inhibition, usual class: inhibitors; 310,000 tested, 5.9% active; also: potency is read from the fitted curve at half-maximal effect; % is scaled to controls: 0 for no effect and ±100 for the full control effect
#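 Here the parasites carry a stable luciferase gene and grow inside erythrocytes in Albumax-based RPMI medium with compound for one erythrocytic cycle. Activity is scored as loss of luminescent signal.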
# An asterisk follows results filed as active; ? = inconclusive; nt = not tested or not shown; + = active, no number; [ ] = dose if it differs, or a comment. Rows were chosen to be rich in hits. Some 21% of all compounds tested hit in one or more screens of this group. Unless noted, calls follow the shape of the dose curve; as a rule, active = well fitted curve in the direction sought with a large enough effect; inconclusive = small, poorly fitted or top-dose-only effect, or another doubt; inactive = no such curve, though single readings can be large; an effect the other way counts as inactive or inconclusive.
SMILES,Pf growth 96h,NS1 inh,Shiga inhibitor,Cycloheximide cs,FBPA Giardia inh,Pf growth 48h
COc1ccc(-c2cc(C(=O)NCc3cccs3)no2)cc1OC,nt,-19.9%,nt,nt,nt,nt
CCOc1ccc(S(=O)(=O)N2CCN(C(=O)c3oc4ccc(OC)cc4c3C)CC2)cc1,?,nt,nt,nt,nt,10.4µM*
CCOC(=O)C1CSC(Cc2ccc(OCc3ccc([N+](=O)[O-])cc3)cc2)N1 (stereo unspecified),nt,nt,nt,nt,-3.2%,nt
Cc1ccc(NC(=O)C(NC2CCCc3ccccc32)c2ccccc2)c([N+](=O)[O-])c1 (stereo unspecified),?,10.1%,+,22.3*,-23.8%,13.1µM*
CCOc1ccc(C(=O)Nc2ncccc2Cl)cc1,47.0%,-0.3%,70.6*,41.8*,2.4%,77.7%
CCOc1ccccc1N(CC(=O)NCc1ccc(OC)cc1)S(C)(=O)=O,?,0.3%,31.0,-2.1,3.8%,-11.2%
COC(=O)c1ccc(COC(=O)[C@@H]2CC(O)CN2S(=O)(=O)c2ccccc2[N+](=O)[O-])cc1 (stereo partly specified),0.1%,nt,nt,nt,nt,-0.1%
CCOC(=O)c1ccc(N2Cc3ccccc3C2=NC(=O)c2cccs2)cc1,?,3.4%,16.6,9.2,-0.5%,?
COc1cccc(NC(=S)NCCc2ccccn2)c1,-20.5%,6.6%,39.3*,26.7*,-18.0%,26.0%
Cn1ccnc1SCC(=O)Nc1nc2ccccc2s1,178.4%,-4.6%,71.8*,34.2*,5.8%,48.3%
CCOC(=O)N/N=C/c1cc(C)n(-c2cccc3ccccc23)c1C,9.28µM*,1.4%,12.9,-2.8,-11.7%,11.7µM*
O=C(Nc1ccc(NC(=O)C2CC2)cn1)c1ccccc1,12.9%,-5.6%,43.0*,25.7*,-4.0%,113.6%
Cc1occc1C(=O)N/N=C/C=C/c1ccccc1[N+](=O)[O-],1.2%,nt,30.0,41.8*,-18.6%,18.6%
O=C(c1cc([N+](=O)[O-])ccc1Cl)N1CCN(c2ccccn2)CC1,?,-1.4%,4.3,13.3,2.0%,36.0%
O=C(NC1CCC1)C1CCC(=O)N(Cc2cccc(F)c2)C1 (stereo unspecified),20.5%,3.2%,-5.6,17.8,nt,5.0%
COc1cc(NC(=O)COC(=O)/C=C/c2ccc(Cl)cc2Cl)cc(OC)c1,0.3%,5.3%,-2.2,-1.6,3.4%,5.9%
Cc1ccc(-c2csc(N=C(N)N)n2)c(C)c1,?,-4.1%,37.2*,35.6*,0.2%,?
COc1ccc2c(c1)[C@H]1[C@H](CO2)[C@H](c2ccccc2)[C@]2(C)C(=O)Nc3cc(Cl)ccc3C(=O)N12,1.85µM*,nt,nt,nt,nt,5.22µM*
Cc1ccc(C2NC(=NCc3ccccc3)Nc3nc(C)cc(=O)n32)cc1 (stereo unspecified),2.0%,5.9%,-5.9,1.2,-4.4%,-9.2%
CCOc1ccc(-c2nc(CSc3nncs3)cs2)cc1OC,?,-24.1%,52.8,19.0*,-1.5%,-11.6%
CCOC(=O)CN1C(=O)N[C@@H](CCc2ccccc2)[C@@H](C(=O)OC)[C@H]1C,nt,nt,nt,nt,5.6%[12.9 µM],nt
CCN(CC)S(=O)(=O)c1cc(NC(=O)C(C)N2CCN(c3ccccn3)CC2)ccc1C (stereo unspecified),3.7µM*,nt,11.3,1.6,3.4%,11.7µM*
COC(=O)c1ccccc1NC(=O)COC(C)=O,13.5%,9.1%,-8.1,-1.6,1.7%,6.9%
CCOC(=O)N1CCN(C(=O)c2cc(COc3ccc(OC)cc3Cl)on2)CC1,?,-37.1%,105.2*,69.5*,-8.5%,?
COC(=O)NC(c1ccc2c(c1)OCO2)C(C(=O)OC)C(=O)OC (stereo unspecified),nt,nt,nt,nt,0.3%,nt
O=C(c1ccc2c(c1)OCCCO2)c1cccs1,43.7%,-60.3%,43.6*,31.1*,1.3%,435.4%
C[C@]12C(=O)N(c3ccc(Cl)cc3)C(=O)N1[C@H]1c3ccccc3OC[C@@H]1[C@H]2c1ccccc1,?,17.7%,-4.0,-1.2,16.3%,?
COc1ccc(OCc2cc(C(=O)N3CCN(C4CCCC4)CC3)no2)c(Cl)c1,?,-19.4%,76.7*,42.0*,nt,-8.4%
O=C(c1cc(Cl)cc(Cl)c1)N1CCN(c2cc(C(F)(F)F)nc3ccccc23)CC1,1.31µM*,4.7%,15.1,0.6,-0.5%,3.7µM*

# Compound activity from PubChem.
